In all, about 210,000 compounds went through this assay and about 730 (0.35%) were called active. Inconclusive results (about 1%) are left out. Shown is part of a subset that was picked to be rich in actives. A number with no mark means an inactive call. Calls follow the shape of the dose curve; as a rule, active = well fitted inhibition curve with a large enough effect; inconclusive = small, poorly fitted or top-dose-only effect; inactive = no such curve, though single readings can be large or run the other way.
Potency is read from the fitted curve at half-maximal effect.

The nature of the assay: qHTS Assay for Identifying the Cell-Membrane Permeable IMPase Inhibitors: Potentiation with Lithium.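 Also: IP1 builds up when IMPase is blocked and the TR-FRET signal falls; nearly all actives have a fitted effect of over 50% in size.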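 As to activity, negative = IMPase inhibition: plate controls were basal vehicle for no effect and high inhibitor control for full effect.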 The following applies: CHO-M1 cells, IP1 TR-FRET (IP-One), carbachol + lithium; series mostly up to 59.4 µM; activity, negative = IMPase inhibition: at the top concentration. The source says:
NIH Chemical Genomics Center [NCGC]
NIH Molecular Libraries Probe Production centers Network [MLPCN]
Assay Submitter (PI): Wei Zheng
Lithium has been widely used for the treatment of bipolar disorder. But lithium has a narrow therapeutic index and it can cause side effects such as thirst, weight gain, tremor, polyuria and memory problems. Although the mechanism for lithium action in treatment of bipolar disorder is still not fully understood, inhibition of inositol monophosphatase (IMPase) and the subsequent depletion of the inositol pool in living cells have been implicated as the primary therapeutic benefit of lithium therapy. Therefore, a selective IMPase inhibitor with reduced side effects might be a good drug candidate to replace lithium for the treatment of bipolar disorder. Several IMPase inhibitors have been discovered previously. However, they are not suitable for therapeutic use because of their poor cell membrane penetrability or oral bioavailability; the development of new cell-permeable IMPase inhibitors is needed.
IMPase catalyzes the hydrolysis of inositol-1-phosphate (IP1) to release free inositol. Binding of an agonist to a Gq coupled GPCR results in the activation of PLC, which hydrolyzes the PIP2 to form inositol-1,4,5-trisphosphate (IP3) and diacyl glycerol (DAG). While DAG activates protein kinase C (PKC), IP3 triggers the elevation of intracellular free Ca2+. The IP3 is very rapidly inactivated by hydrolysis to IP2, IP1 and then inositol by a series of enzymes including IMPase. Free inositols are used for synthesis of PI and thus start another inositol cycle.
To identify new cell-permeable IMPase inhibitors, we developed a cell-based IMPase assay in which the cytosolic IP1 is measured by a time-resolved fluorescence resonance energy transfer (TR-FRET) assay. In this assay, an IP1 specific antibody is used to detect the labeled IP1 tracer. When the cell lysate contains the elevated IP1 due to the inhibition of IMPase, the TR-FRET between the labeled antibody and IP1 tracer is disrupted resulting in a reduction in the total signal. Since the TR-FRET is used, this cell-based assay is a homogenous assay without cell wash and medium change that is suitable for assay miniaturization and HTS. In this particular assay, a small amount of lithium is added to potentiate the response of weak activators.
NCGC Assay Protocol Summary:
A Chinese hamster ovary (CHO) cell line stably expressing the M1 receptor (CHO-M1) was obtained from ATCC and maintained in F-12 Kaighn's media (Invitrogen, Carlsbad, CA) supplemented with 10 % FBS, 100 units/ml penicillin, 100 ug/ml streptomycin and 250 ug/ml geneticin at 37C, 5% CO2 in a humidified atmosphere. Before the assay, aliquots of cells were frozen and stored at -135C. The assay was performed in 1536-well format. Data are reported for both the ratio of the two emission wavelengths, and also for the component 'donor' channel, Em2=620. […] AC50 values were determined from concentration-response data modeled with the standard Hill equation.
(1) Frozen CHO-M1 cells were thaw, washed once with fresh media and resuspended in F12K media containing 10% FBS, 100 units/ml penicillin and 100 ug/ml streptomycin. Cells were plated at 4ul/well (2000 cells) in white, tissue culture treated 1536-well plates, and then cultured at 37C, 5 % CO2 for 16 to 30 hours.
(2) Add 23 nl/well of compound in DMSO solution. The final titration for each compound was between 0.6 nM and 46 uM.
(4) Incubation at 37C, 5 % CO2 for 30 min.
(5) Add 1 ul/well of d2-conjugated IP1 (d2-IP1) and 1 ul/well of Eu+ cryptate conjugated anti-IP1 antibody (Eu+-Ab) prepared in the cell lysis buffer, both from the IP-One kit (Cisbio, MA).
(6) Incubate at room temperature for 10 minutes.
(7) Detect the assay plate (Ex = 320, Em1 =665 and Em2 620) in a ViewLux plate reader.
For orientation: In qHTS, concentration-response curves come from the screen itself.
For the compound `N#C/C(=C(/O)COc1cccc2ccccc12)c1nc2ccccc2[nH]1`, the “activity, negative = IMPase inhibition” value is 1.85%.
Same read-out and setting: for `CCCCC/C=C\C/C=C\CCCCCCCCCC(=O)NCC(=O)O` the value was 3.03%.
Same read-out and setting: for `Nc1c(C(=O)NCc2ccccc2)sc2nc3c(cc12)C(=O)CCC3` the value was -0.997% [at 38.3 µM].
`COC(=O)C1=C(C(=O)OC)[C@@H]2N(C)c3ccccc3[C@@]23C[C@@H](C(=O)OC)N(C(=O)c2ccco2)C3=N1`: the “activity, negative = IMPase inhibition” value was -2.84%.
Take `CC(=O)[C@H](C(c1ccccc1)N1CCOCC1)N1CCOCC1` (stereo partly drawn): the “activity, negative = IMPase inhibition” value is -10.4%.
As to `O=C1OCCN1C(=O)[C@H]1[C@H](c2ccc(Cl)cc2)C(c2cccc(Cl)c2)=NN1c1ccc(Br)cc1`, the “activity, negative = IMPase inhibition” value was -6.47%.
As to `COc1cc(C2/C(=C(\O)c3ccc4c(c3)CC(C)O4)C(=O)C(=O)N2Cc2ccco2)ccc1O` (stereo not drawn), the “activity, negative = IMPase inhibition” value was -13.8%.
Still for that read-out and setting: then `CNc1nccc(-c2ccc(Cl)cc2)c1C#N`, with -2.1%; and `CC1(OC(=O)c2ccc(Cl)nc2)C(=O)Cc2cc(-c3ccsc3)ncc2C1=O` (stereo not drawn), with 9.99%; and `CCN1C(=O)N[C@@H](CCc2ccccc2)C(C(=O)OC)=C1C`, with 4.15%.
For the compound `COc1ccc(-c2c(C)cc3oc(=O)cc(-c4ccccc4)c3c2C)cc1C=O`, the “activity, negative = IMPase inhibition” value is 2.81%.
For the compound `CO[C@@]12[C@@H](COC(N)=O)C3=C(C(=O)C(C)=C(N)C3=O)N1C[C@@H]1N[C@@H]12`, the “activity, negative = IMPase inhibition” value was 17.2%.
Still for that read-out and setting: for `O=C(c1ccco1)N1CCC2(CC1)CN(c1ncccn1)C2` the value was -29.1%; for `Cc1nonc1NC(=O)CSc1nc2ccccc2cc1C#N`, -6.66%.
In the case of `C[N+](C)(CCCCCC[N+](C)(C)CCCN1C(=O)c2cccc3cccc(c23)C1=O)CCCN1C(=O)c2cccc3cccc(c23)C1=O`, the Potency was 10 µM (active).
`Cc1cc(NC(=O)COc2ccc(Cl)cc2Cl)n(CCC#N)n1`: the “activity, negative = IMPase inhibition” value was -18.1% [at 38.3 µM].
`C=CCN1C=C2C(=O)C(C)(OC(=O)CCc3ccccc3)C(=O)C=C2C=C1c1ccc(C#N)cc1` (stereo not drawn): the “activity, negative = IMPase inhibition” value was -2.86%.
On the same count and under the same terms, for `COc1ccc(-c2nc(-c3ccccc3)oc2Nc2ccc3ccccc3c2)cc1` the value was 19.9%.
The same measure, in the same setting: then `Cc1cc2oc(=O)cc(-c3ccccc3)c2c(C)c1/C=C/c1ccc(F)cc1`, with -7.25%; and `Cc1ccc2cc(C#N)c(SCC(=O)NCC3CCCO3)nc2c1C` (stereo not drawn), with -16.1% [at 38.3 µM].
As for `COC(=O)CCCC1=CC2=CC(=O)C(C)(OC(=O)c3cccs3)C(=O)C2=CN1CC1CC1` (stereo not drawn), the “activity, negative = IMPase inhibition” value was 4.7%.
For the compound `Cc1nc2cc(NC(=O)CSc3nc4c(C)cccc4cc3C#N)ccc2s1`, the Potency was 11.2 µM (active).
On to `COC(=O)c1ccc(CSc2nc3ccccc3c(=O)n2-c2cccc(OC)c2)o1`, for which the “activity, negative = IMPase inhibition” value was 1.82% [at 38.3 µM].
With `CCN(CC)C(=O)c1sc2nc(-c3ccccc3)ccc2c1N`, the Potency is 10 µM (active).
`COc1ccc(CC(=O)Nc2ccc(-c3nnc(-c4ccccc4)o3)cc2)cc1`: the Potency is 10 µM (active).
Take `COC(=O)C1=C(C(=O)OC)[C@@H]2Nc3ccccc3[C@@]23C[C@@H](C(=O)OC)N(S(=O)(=O)c2ccc([N+](=O)[O-])cc2)C3=N1`: the “activity, negative = IMPase inhibition” value is 23.4%.
Still for that read-out and setting: for `C[C@@]12CCC(=O)C=C1CC[C@H]1C2[C@@H](O)C[C@]2(C)[C@@H]1CC[C@@]2(O)C(=O)COC(=O)C1CCCC1` (stereo partly drawn) the value was -5%.
Still for that read-out and setting: then `C=CCC(C)(O)c1ccco1` (stereo not drawn), with 12.8%; and `O=C1OCCN1C(=O)[C@H]1[C@H](c2ccc(F)cc2)C(c2ccccc2)=NN1c1ccc(Br)cc1`, with 0.301%.
In the case of `CCOC(=O)C1=NO[C@@]2(C=C(Br)C(=O)[C@H]3O[C@H]32)C1`, the Potency entry is “inactive”.
Regarding `COc1ccc(-c2c(C)cc3oc(=O)cc(-c4ccccc4)c3c2C)cc1OC`, the “activity, negative = IMPase inhibition” value was 16.6%.
Same read-out and setting: then `C/C(Nc1ccc2oc(=O)ccc2c1)=C1/C(=O)CC2[C@@H]1C2(C)C` (stereo partly drawn), with 19%.
For `CC1=C(C/C=C(\C)CCCC(C)CCCC(C)CCCC(C)C)C(=O)c2ccccc2C1=O` (stereo not drawn), the “activity, negative = IMPase inhibition” value was -3.08%.
Still for that read-out and setting: for `Cc1ccc(-c2cccc([C@H]3[C@@H]4C=CC[C@@H](C)[C@@H]4C(=O)N3Cc3ccccc3)c2)cc1` the value was 10%; for `OC[C@H]1O[C@@H](n2cnc3c(NC4CCCC4)ncnc32)[C@H](O)[C@H]1O`, 22.1%; for `COCCN1C=C2C(=O)C(C)(OC(=O)C3CCCC3)C(=O)C=C2C=C1c1ccsc1` (stereo not drawn), 0.622%.
Consider `O=C(Nc1c(-c2ccccc2)nc2c(Br)cc(Br)cn12)c1ccco1`, for which the Potency is 10 µM (active).
For `N#C/C(=C(/O)COC(=O)COc1ccc(Cl)cc1)c1nc2ccccc2[nH]1`, the “activity, negative = IMPase inhibition” value is 5.54%.
On to `COC(=O)CSc1nccc(-c2cccs2)n1`, for which the “activity, negative = IMPase inhibition” value is -12.7%.
On the same count and under the same terms, then `CCCCC/C=C\C/C=C\CCCCCCCCCC(N)=O`, with 4.61%.
On to `O=C(CN1C(=O)c2cccc3cccc(c23)C1=O)N1CCCCC1`, for which the “activity, negative = IMPase inhibition” value was -1.07%.
On to `O=C(Nc1ccncc1)c1cc(-c2ccccn2)nc2ccc(Br)cc12`, for which the Potency was 2.82 µM (active).
As to `CC1(C)O[C@@H]2C[C@@H]3[C@H]4C[C@@H](F)C5=CC(=O)C=C[C@]5(C)[C@@]4(F)[C@@H](O)C[C@]3(C)[C@]2(C(=O)CO)O1`, the “activity, negative = IMPase inhibition” value is 0.557%.
Regarding `CCCCS(=O)(=O)N1C2=NC(C(=O)OC)=C(C(=O)OC)[C@@H]3N(Cc4ccccc4)c4ccccc4[C@]23C[C@H]1C(=O)OC`, the “activity, negative = IMPase inhibition” value is 6.96%.
`O=C(COC(=O)c1ccccc1)Nc1ccccc1Sc1ccccc1`: the “activity, negative = IMPase inhibition” value was 2.86%.
Same read-out and setting: for `Cc1ccc2nc(-c3ccncc3)cc(C(=O)Nc3ccc(OC(F)F)cc3)c2c1` the value was 16.8%; for `C=CCN1c2ccccc2[C@]23C[C@@H](C(=O)OC)N(S(=O)(=O)c4ccc([N+](=O)[O-])cc4)C2=NC(C(=O)OC)=C(C(=O)OC)[C@H]13`, 8.65%.
Consider `CC(C)C[C@H](NC(=O)[C@H](O)[C@H](N)Cc1ccccc1)C(=O)O`, for which the “activity, negative = IMPase inhibition” value is -2.42%.
`CSc1ccc(C#N)cc1NC(=O)c1cccc(Cl)c1`: the “activity, negative = IMPase inhibition” value was -4.13% [at 38.3 µM].
As for `CC(=O)c1sc2nc(SCC(=O)N3CCCCC3)[nH]c(=O)c2c1C`, the Potency was 11.2 µM (active).
Same read-out and setting: for `COc1ccc(/C(O)=C2/C(=O)C(=O)N(c3nc(C)c(C)s3)C2c2ccco2)cc1` (stereo not drawn) the value was 12.6 µM (active).
Consider `C[C@@H]1C(c2ccc(F)cc2)=NN(c2ccc(Br)cc2)[C@H]1C(=O)N1CCOC1=O`, for which the “activity, negative = IMPase inhibition” value was 0.815%.
In the case of `COc1ccc2c(c1)O[C@@H](c1ccc3c(c1)OCO3)[C@H](OC(=O)NCCc1ccc(OC)c(OC)c1)C2=O`, the “activity, negative = IMPase inhibition” value is -14.2%.
Same read-out and setting: for `Cc1ccc(-c2cc(C(=O)NCc3cn(C)nc3C)c3cc(Br)ccc3n2)cc1` the value was -14.7%; for `O=C1OCCN1C(=O)[C@H]1[C@H](c2ccccc2)C(c2ccc(F)cc2)=NN1c1ccccc1`, -13.4%.
For `COC1(C2=NCCN2)COc2ccccc2O1` (stereo not drawn), the “activity, negative = IMPase inhibition” value is 5.3%.
As to `C[C@H]1Cc2c(-c3ccccc3)nc3c(c2CO1)CN(S(=O)(=O)c1ccc(Cl)c2nonc12)CC3`, the “activity, negative = IMPase inhibition” value was 7.59%.
On the same count and under the same terms, for `CC(C)[C@@H]1NC(=O)[C@H](Cc2ccccc2)NC(=O)[C@@H](CC(=O)O)NC(=O)CNC(=O)[C@H](CCCNC(=N)N)NC1=O` the value was 7.05%.

These data come from PubChem BioAssay AID1457 (National Center for Advancing Translational Sciences (NCATS), 2008).
